Laboratory results as given in ChEMBL document CHEMBL4513216, “Probing the Open Global Health Chemical Diversity Library for Multistage-Active Starting Points for Next-Generation Antimalarials” (ACS Infect Dis, 2020).
In all, about 68,000 compounds went through this assay and about 2,700 (4%) showed an effect of 50% or more. The sample as a whole holds a higher share of strong results than the screen did.

Test system: Plasmodium berghei
Assay: Screen against P. berghei liver stage (PbLuc), transformed with Luciferase, at 2uM
Format: functional, HepG2
Conditions: tested at 2 uM

SMILES | INHIBITION [%]
Cn1cc(N2CC3(CCN(Cc4ccccc4)CC3)OCC2=O)cn1 | 33.97
Cc1nc(C)n(C2CCCN(C(=O)c3ccc4c(c3)COC4)C2)n1 (stereo unspecified) | 2.08
Cc1ccc(CN(C)C(C(=O)O)c2ccc3c(c2)OCO3)o1 (stereo unspecified) | -39.01
Cc1nc(C)n(Cc2cccc(NC(=O)N(C)CCC(C)O)c2)n1 (stereo unspecified) | -3.2
Cc1csc2ncc(-c3ccnc(N4CCC[C@H](C(N)=O)C4)n3)c(=O)n12 | 43.16
COCC(O)CN1CCC(NC(=O)c2cscc2C)CC1 (stereo unspecified) | 50.93
COc1ccc(CC(=O)NCC(O)c2sccc2C)cc1OC (stereo unspecified) | 55.52
Cc1cc(C)c2c(OCC(=O)N(C)CC(=O)NC(C)C)nn(C)c2n1 | 44.95
CCCn1cc(-c2cc(-c3cnc(OC)nc3)c(C#N)c(N)n2)c(C)n1 | 38.61
Cn1cnc(S(=O)(=O)N2CC3(CCN(c4ccccc4)C3)C2)c1 | 15.42
COCCn1ccc(NC(=O)Nc2ccncc2)n1 | 1.94
O=C(NCCOCCO)[C@@]12CNC[C@@H]1CN(C1CCCC1)C2 | 45.82
c1csc(C2(NCc3csc(C4CC4)n3)CCCC2)n1 | -56.92
COCCCNC(=O)CN(C)C(C)c1nc(C)no1 (stereo unspecified) | 35.5
Cc1cccc2[nH]cc(CC(=O)N3CCC(Nc4cccnn4)CC3)c12 | 64.16
COc1ncc(C2(O)CCN(Cc3ccc(F)c(F)c3)CC2)c(OC)n1 | 10.83
CC(O)CN1CCC(CNCc2cccc(C(F)(F)F)c2)CC1 (stereo unspecified) | -32.84
O=C(c1ccc(NC2CC2)nc1)N1CCCC(n2cccn2)C1 (stereo unspecified) | 54.85
CNC(=O)c1cn[nH]c1C1(C)CCCN(Cc2ccccn2)C1 (stereo unspecified) | 19.47
CN(C)c1nc(N)nc(CN2CCCC2c2cccs2)n1 (stereo unspecified) | -43.18
CCNC(=O)CCC(=O)NC(C)Cc1ccccc1Br (stereo unspecified) | -3.87
CNC(=O)[C@H]1C[C@H]2OCC[C@H]2N(Cc2cccc3ccccc23)C1 | 16.6

SMILES | INHIBITION [%]
O=C(c1ccc(S(=O)(=O)NCC(F)F)cc1)N1CC[C@H]2CNC[C@H]21 | 26.74
Cc1ccc(S(=O)(=O)N2CC[C@@H]3C[C@H](NC(=O)c4ccncc4)[C@@H]32)cc1 | 20.51
COc1ncccc1CNC(=O)c1csc(Br)c1 | -12.08
O=C(Nc1cc[nH]n1)c1ccc(COCC(F)(F)F)cc1 | -20.91
Cc1cnn(CCNCC(=O)Nc2ccc(Cl)cn2)c1 | -1.56
Cc1cccc2c1ccn2CCC(=O)Nc1c2c(nn1C)CSC2 | 13.65
CN1CCC(N(C)CCC(=O)N2CCC(OCc3ccccc3)CC2)C1 (stereo unspecified) | -83.25
CC(C)N1CCOC(Cc2nn3c(Cc4ccccc4)nnc3s2)C1 (stereo unspecified) | 20.29
O=c1ccc2c(n1Cc1ccncc1)CCN(Cc1ccoc1)CC2 | 50.91
COc1ccc(C[C@H]2CN(C(=O)c3ncccn3)CC[C@@H]2OC)cc1 | 33.74
O=C(C1CCCCC1)N1CCC2(CCCN2CC2CC2)CC1 | 24.15
CC(C)(C(=O)N1CCC(C(N)=O)C1)c1ccccc1F (stereo unspecified) | 60.9
COc1c(C(=O)NCc2cccnc2)nnn1Cc1ccc(C)cc1 | -19.47
CCCOc1ccc(CC2=NC(C)(CO)CO2)cc1 (stereo unspecified) | -27.61
O=C(c1cccc(Cl)c1)N1CC[C@H]2[C@H]1CCN2CC1CCOCC1 | 49.03
COCC(O)CN(C)C(=O)NC1CCN(Cc2ccccn2)CC1 (stereo unspecified) | 54.85
COCCN(C(=O)c1nc(-c2ccco2)sc1C)C1CC1 | -7.16
Cn1cc(C(=O)Nc2cccc(CCN3CCCC3)c2)ccc1=O | -51.94
CC(C)(C)c1n[nH]cc1CNC1CCC(O)CC1 (stereo unspecified) | -57.67
Nc1nc(CN2CCN(c3nccs3)CC2)cs1 | -4.26
CCc1nccn1CCC(=O)N1CC(=O)N(c2ccccc2C)CC1C (stereo unspecified) | 26.21
COc1cccc(CCn2ccnc2-c2cn(C3CCNCC3)nn2)c1 | -14.82

SMILES | INHIBITION [%]
CCc1noc(CS(=O)(=O)Cc2nc(Cc3ccccc3)no2)n1 | 34
Cc1cc(C(=O)NC2CCCCNC2=O)c(=O)[nH]c1C (stereo unspecified) | 52.08
CCN1CCn2c(C)cnc2C12CCN(C(=O)NCC(C)C)CC2 | -29.74
CCN(CC)C(=O)c1ccn(COc2ccc(F)cc2)n1 | 17.7
Cc1noc(C)c1CN1CCC(N(C)Cc2nnc(C3CC3)n2C)C1 (stereo unspecified) | -37.68
CCCc1cc(C(=O)N(C)Cc2cccc3cnccc23)n(C)n1 | 19.91
Cc1cc(NCCNS(=O)(=O)c2cccc(Cl)c2)nc(C)n1 | -42.54
CCn1c(SCC(=O)N2CCOCC2)nc2cc(C)[nH]c2c1=O | 33.58
c1cncc(COCc2cncc3c2CCN(Cc2ccoc2)C3)c1 | 25.5
Cc1ccc(-c2c(-c3ccccc3)ncn2CCCN2CCOCC2)o1 | 33.9
COc1cc(N2C[C@H]3CCC[C@@H](CN4CCOCC4)[C@H]3C2)ncn1 | 36.75
CCc1nnc2n1CCN(C(=O)C(C)Oc1ccc(C#N)cc1)C2 (stereo unspecified) | 10.77
COc1ccccc1CN1CCC(c2nn(CCN)c3nccnc23)C1 (stereo unspecified) | -6.04
Cc1cnn(C2CCCN(C(=O)c3sccc3-n3cnnn3)C2)c1 (stereo unspecified) | 51.21
CC(C)N1CCC(c2nc3ccc(-c4ccnn4C)cn3n2)CC1 | 51.94
CCc1nc(CN2CCCN(C(=O)c3cnc(C)cn3)CC2)cs1 | -12.19
O=C(c1cccc(-c2ccc(F)cc2)c1)N1CCCC(O)(CO)CC1 (stereo unspecified) | 35.7
Fc1cccc2ncnc(NCCCc3ccncc3)c12 | 54.3
Cc1nc(CN2CCC(c3nc4cc(Cl)ccc4o3)CC2)oc1C | 29.16
O=C(Nc1nccs1)C1CCCN1Cc1ccccn1 (stereo unspecified) | 12.47
COc1ccc(CN2CCN(C3CCc4ccccc4C3)CC2)cc1O (stereo unspecified) | 59.48
COCCCNC1CCCN(c2ccc(C)nn2)C1 (stereo unspecified) | -73.41

SMILES | INHIBITION [%]
Cn1cccc1C(=O)N1CC[C@H]2[C@H]1CCN2CC1CC1 | -0.23
CN1CCC2(CCN(c3ncc(F)cn3)CC2)C1=O | 34.19
O=S(=O)(C1CC1)N1C[C@H]2CCC[C@@]2(COc2ccccn2)C1 | -3.87
Cc1cc(C)cc(N(C)S(=O)(=O)c2cc3c(c(C(=O)O)c2)OCCO3)c1 | 34.46
CC(C)c1nccn1C1CCCN(C(=O)c2ccc3c(c2)COC3)C1 (stereo unspecified) | 54.28
Cc1nnc2n1CCN(C(=O)c1cnc3c(cnn3C(C)C)c1)C2 | 17.48
CSCC(=O)N1CCCN(c2ccccc2C)CC1 | 2.91
COc1c(C)cnc(CN2CCCC2c2noc(C)n2)c1C (stereo unspecified) | 4.87
CCOC(=O)CCNC(=O)c1cc(Cl)cc2cccnc12 | -14.21
O=C(NCCCOCC1CC1)Nc1cccnc1N1CCOCC1 | 61.57
O=C1CCC2(CCCN(C(=O)Cc3ccccn3)C2)N1 (stereo unspecified) | 29.85
CN(Cc1ccc(N(C)C)cc1)C(=O)CS(=O)(=O)c1ccc(Cl)cc1 | 9.02
Cc1ncc(CNC2CC(=O)N(CCc3cccc(Cl)c3)C2)n1C (stereo unspecified) | -15.29
CC(NCc1ccccn1)c1cc2c(cc1Br)OCCO2 (stereo unspecified) | 8.93
COC(=O)c1cccc2nc([C@H]3CCN(Cc4ccccc4C)C3)oc12 | 33.14
COCc1cc(CC2(NCc3ccccc3Cl)COC2)no1 | 27.54
Cc1nc(C)n(CC2CCCN(Cc3cccc(F)c3F)C2)n1 (stereo unspecified) | 2.18
COc1cccc(C2(C(=O)NC3CCc4nccn4C3)CCCC2)c1 (stereo unspecified) | -5.74
CCS(=O)(=O)N1CCc2nc(N3CCOCC3)nc(N(C)C)c2CC1 | 21.57
CCc1cc(NC(=O)C2CCCN(C(=O)c3ccncc3)C2)[nH]n1 (stereo unspecified) | -7.81
COc1cc2c(cc1CN1CCn3c(CO)nnc3C1)CCC2 | 16.14
CCc1noc(CN2CCCC(Cn3nc(C)nc3C)C2)n1 (stereo unspecified) | 21.39

SMILES | INHIBITION [%]
Nc1nccnc1C1CN(C(=O)c2ccnnc2)CCO1 (stereo unspecified) | 27.39
O=C(c1cc2c(s1)CCC2)N1CCN(c2cnccn2)CC1 | -32.45
c1csc(CN2C[C@@H]3OCCN(CC4CCCO4)[C@@H]3C2)c1 (stereo partly specified) | 20.13
Cc1nn(C)c(C)c1Cc1nc(N(C)C)no1 | 20.71
Cc1cnc(CN(C)C2CCN(CCCc3cnn(C)c3)C2)o1 (stereo unspecified) | 8.42
COc1ccnc(N2CCN(CC(=O)N3CCOCC3)CC2)n1 | -2.9
CNC(=O)CN1CCOCC12CCN(CCc1ccccc1)CC2 | 53.08
COc1cccc(S(=O)(=O)N2CCCc3c(OC)nn(C)c3C2)c1 | 39.57
CNc1cc2c(nn1)CCN(C(=O)c1ccc3c(c1)OCO3)C2 | 50.18
CC1CCCN(Cc2csc(-c3ncccn3)n2)CC1 (stereo unspecified) | 53.03
CSc1ccc(C)c(C(=O)N2CCCC(n3cncn3)C2)c1 (stereo unspecified) | -1.88
CN(CC(F)(F)F)C(=O)Cn1cc(NC(=O)C(C)(C)C)cn1 | -48.48
CN(C)CC1(O)CCCN(C(=O)c2ccccc2-n2cccn2)C1 (stereo unspecified) | -6.64
Fc1cccc(C2CCCCN2Cc2nc(-c3cnccn3)no2)c1 (stereo unspecified) | 58.69
Cc1ccc2c(c1)C(NCc1ncnn1C)CC2 (stereo unspecified) | 38.67
CN1C[C@@H](NC(=O)C(C)(C)C)C[C@H]1C(=O)NCc1ncc[nH]1 | 67.85
Cc1ncnc2c1CCN(C(=O)c1ccoc1)CC2 | 33.47
CC(C)c1nnc2n1CCN(C(=O)c1ccc3cc[nH]c3c1)C2 | 45.92
